# Screening results as filed in PubChem BioAssay.
# Rows were chosen to be rich in hits. Some 4.5% of all compounds tested hit in one or more screens of this group.
# ssDAF12 agonist: S. stercoralis DAF-12 activation, primary screen | actives 1% (n = 370,000) | activation, % at 6.8 µM | HEK293 ssDAF-12/GRIP1 lit1-tk-luc reporter, luminescence; % of 3 µM dafachronic acid response;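 active = activation above the mean over all tested compounds plus 3 SD, cut at about 0.9% in these data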;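 note: 0% = DMSO-only wells and 100% = 3 µM delta7-dafachronic acid wells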
# FXN GAA850 act: increases GAA850 frataxin promoter reporter activity. HEK293 lucGAA850 FXN promoter luciferase reporter, 24 h; percent of 10 µM SAHA response. actives 0.56% (n = 360,000). activation, % at 6 µM;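 active = activation above the average of all compounds screened plus 3 SD, cutoff fixed separately per campaign, cut at about 7.5% in these data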;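 note: 0% = DMSO wells and 100% = 10 µM SAHA wells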
# hgDAF12 agonist: hgDAF-12 agonism, primary luciferase screen; HEK293 GAL4-hgDAF12 UAS-luciferase reporter, agonist luminescence; normalized to butyrate control; activation, % at 6.8 µM; actives 1.8% (n = 370,000);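 active = activation above a cutoff set at the mean of all screened compounds plus 3 SD, cut at about 10% in these data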;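 note: 0% = DMSO wells and 100% = sodium butyrate wells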
# DAX1 inh-1: inhibitors of human orphan nuclear receptor DAX1 (NR0B1) | P51843 | HEK293 Gal4-DAX1 luciferase reporter, luminescence | inhibition, % at 6.75 µM | actives 0.99% (n = 340,000);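 active = inhibition above the mean over all tested compounds plus 3 SD, cut at about 4.2% in these data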;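 note: 0% = DAX1-transfected cells with DMSO and 100% = empty-vector control cells with DMSO; inhibition shows as a rise in luminescence from relieved DAX1 repression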
# Target sequence (P51843 207-470 limits assumed): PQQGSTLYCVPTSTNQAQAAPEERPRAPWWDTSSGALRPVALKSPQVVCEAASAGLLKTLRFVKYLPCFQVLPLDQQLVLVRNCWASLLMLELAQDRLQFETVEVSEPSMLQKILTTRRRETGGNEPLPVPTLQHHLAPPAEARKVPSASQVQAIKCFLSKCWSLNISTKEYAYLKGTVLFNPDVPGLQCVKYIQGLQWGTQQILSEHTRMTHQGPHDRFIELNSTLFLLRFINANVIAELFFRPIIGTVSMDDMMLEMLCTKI
# hcDAF-12 act: H. contortus DAF-12 activation, primary screen | HEK293 hcDAF-12 lit1-tk-luc reporter, luminescence; 0% DMSO, 100% Δ7-dafachronic acid | activation, % at 6.8 µM | actives 1.4% (n = 370,000) | AID 652067;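 active = activation above the mean of all tested compounds plus 3 SD, cut at about 5.5% in these data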;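 note: 100% = response to 3 µM Δ7-dafachronic acid high control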
# DAX1 inh-2: inhibitors of DAX1 repression of SF-1 activated StAR promoter. HEK293T StAR-luciferase reporter, SF-1/DAX-1 repression relief. inhibition, % at 6.8 µM. actives 1.1% (n = 370,000). AID 652010;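 active = inhibition above the mean over all tested compounds plus 3 SD, cut at about 3.6% in these data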;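 note: 0% = DAX-1 cells with DMSO and 100% = cells lacking DAX-1 with DMSO; higher inhibition means more luminescence from relief of DAX-1 repression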
# DAX1 conf: confirmation of human DAX1 (NR0B1) inhibitors. shares compounds with DAX1 inh-2. HEK293T StAR-promoter luciferase reporter, SF-1/DAX-1 repression. inhibition, % at 6.8 µM. actives 87% (n = 2,400);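 active = inhibition above the average of every tested compound plus 3 SD, cut at about 3.8% in these data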;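 note: 0% = DAX-1 cells with DMSO and 100% = no DAX-1 control cells with DMSO; active compounds raise luminescence by relieving repression of the StAR reporter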
# Target sequence (P51843 whole entry, looked up): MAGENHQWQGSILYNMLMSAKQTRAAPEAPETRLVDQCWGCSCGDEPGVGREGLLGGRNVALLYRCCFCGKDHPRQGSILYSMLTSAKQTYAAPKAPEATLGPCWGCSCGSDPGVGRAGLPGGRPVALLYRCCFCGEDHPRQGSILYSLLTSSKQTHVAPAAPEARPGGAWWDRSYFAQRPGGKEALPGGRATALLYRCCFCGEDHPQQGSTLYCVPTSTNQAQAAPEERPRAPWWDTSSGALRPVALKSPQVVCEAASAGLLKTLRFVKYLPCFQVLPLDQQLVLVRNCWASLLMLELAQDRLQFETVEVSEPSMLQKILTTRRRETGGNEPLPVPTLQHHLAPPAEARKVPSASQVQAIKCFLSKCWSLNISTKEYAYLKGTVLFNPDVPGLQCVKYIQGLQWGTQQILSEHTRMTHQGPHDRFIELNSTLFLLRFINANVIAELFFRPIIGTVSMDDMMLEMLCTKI
# SF1 mutant ctr: counter-screen for DAX1 inhibitors: nonselective inhibitors with SF-1 AF2 mutant; inhibition, % at 6.8 µM; HEK293 StAR-luciferase, luminescence; AID 652136; shares compounds with DAX1 inh-2; actives 78% (n = 2,400);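 active = inhibition above the mean of all tested compounds plus 3 SD, cut at about 3% in these data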;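 note: 0% = DAX-1 transfected cells with DMSO and 100% = cells without DAX-1 with DMSO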
# * marks the source's active call; other numbers are inactive results; x = no result shown.
SMILES,ssDAF12 agonist,FXN GAA850 act,hgDAF12 agonist,DAX1 inh-1,hcDAF-12 act,DAX1 inh-2,DAX1 conf,SF1 mutant ctr
Cc1ccc(OCc2csc(N)n2)cc1,-0.6,2.8,7.2,1.0,1.3,5.1*,3.0,2.0
Cc1ccc(NC(=O)COc2ccc3c(c2)CCC3)nc1,-0.2,0.5,10.6*,3.5,0.2,5.1*,8.4*,3.5*
COC(=O)C1=C(C(=O)OC)[C@@H]2Nc3ccccc3[C@@]23C[C@@H](C(=O)OC)N(C(=O)c2ccco2)C3=N1,-1.1,-1.8,1.5,-0.5,-0.5,0.0,x,x
CCOC(=O)c1c(C)[nH]c(N=Nc2cccc(C)c2)c1C,0.8,4.4,9.6,2.2,2.4,4.6*,8.8*,3.9*
C[C@@H]1O[C@H](C2CC2)Cc2[nH]c(=S)[nH]c(=O)c21,-1.3,x,1.8,x,-0.9,0.8,x,x
CCOC(=O)[C@]12CCCCC/C=C\1N(CCc1ccc(Cl)cc1)C(=O)[C@H]2CC(=O)NCc1ccc(C)o1,-1.3,x,-0.7,x,-3.0,0.4,x,x
O=[N+]([O-])c1ccccc1/C=C/C=N/Nc1ccc(S(=O)(=O)Nc2ccc(Cl)cc2)cc1[N+](=O)[O-],-1.1,-0.2,-2.5,0.1,2.6,0.4,x,x
COc1cc(OC)cc(N(C(=O)CNC(=O)c2ccco2)C(C(=O)NCC2CCCO2)c2ccccc2)c1 (stereo unspecified),-1.2,-1.6,-1.6,0.1,-1.5,-0.5,x,x
Cc1cc(NC(=O)NC(=O)c2ccccc2F)no1,0.8,2.5,4.0,1.3,3.6,5.2*,8.7*,2.5
CC(C)C(=O)Nc1ccc(-c2nc3cccnc3o2)cc1,-0.1,3.6,12.8*,-0.2,5.9*,4.5*,12.1*,4.1*
COCC(=O)N/N=C\c1ccccc1OC/C=C/c1ccccc1,-0.7,3.6,11.4*,1.3,1.4,8.1*,3.5,4.8*
COCCCn1cc(CN2CC=CS2(=O)=O)nn1,0.1,x,-1.3,x,-2.8,-0.1,x,x
O=S(=O)(NCc1ccccc1)c1cc(Br)ccc1Br,-1.9,x,-0.3,x,-1.9,-0.9,x,x
COc1cccc(OCc2cc(C(=O)N(C)Cc3nccn3C)no2)c1,0.1,4.9,7.8,0.9,0.1,5.4*,6.8*,4.6*
COC(=O)c1cn(CCOc2ccccc2OC)c2ccccc12,-1.7,-3.3,-3.0,-1.7,-2.0,-1.0,x,x
Cn1cccc1C(=O)NCC1COc2ccccc2O1 (stereo unspecified),-0.7,3.9,7.1,1.6,3.1,4.7*,5.1*,1.6
Cc1cccnc1NC(=O)COc1ccc2c(c1)CCC2,1.0*,1.9,9.1,0.2,0.8,6.1*,4.7*,1.6
O=C1c2ccccc2C(c2nnnn2Cc2ccccc2)N1CCc1ccccc1F (stereo unspecified),-0.3,x,11.1*,x,5.1,9.2*,-3.6,-0.6
CN(C)S(=O)(=O)c1ccc(C(=O)NCC2(N3CCCCC3)CCCCC2)cc1,-1.1,1.7,-0.5,0.8,0.9,6.0*,8.5*,3.3*
Cc1cccc(C)c1NC(=O)C(NC(=O)c1ccccn1)c1ccc([N+](=O)[O-])cc1 (stereo unspecified),-1.0,-3.4,0.6,-0.4,0.7,0.2,x,x
CC(C)(C)c1csc(NC(=O)C2=COCCO2)n1,0.2,5.5,11.6*,1.7,0.9,6.6*,8.2*,5.3*
COCC(=O)/C=C1\Sc2ccccc2N1C,-1.5,2.9,-16.0,-0.8,-2.5,0.0,x,x
COc1ccc(-c2cc3ccc(OCC(C)=O)cc3oc2=O)cc1,-0.1,3.7,10.5*,2.9,5.8*,9.8*,6.5*,4.5*
CC(=O)c1cccc(NC(=O)c2ccc3c(c2)CCCC3)c1,-0.6,2.7,12.5*,1.8,2.1,8.2*,8.8*,5.4*
O=c1[nH][nH]c2c1[C@H](c1ccc(Cl)cc1)O[C@H](C1CCCC1)C2,-1.1,x,-1.3,x,-1.2,0.1,x,x
SMILES,ssDAF12 agonist,FXN GAA850 act,hgDAF12 agonist,DAX1 inh-1,hcDAF-12 act,DAX1 inh-2,DAX1 conf,SF1 mutant ctr
O=C(Nc1ccc2c(c1)OCO2)c1ccccn1,0.2,4.6,11.4*,0.7,1.8,8.8*,9.9*,7.1*
Cc1cccc(CN2CCCC(C(=O)Nc3ccc(-c4cscn4)cc3)C2)c1 (stereo unspecified),-1.1,-11.2,1.8,0.0,-2.7,4.6*,2.7,-0.7
Cc1ccc(Sc2cnccc2C#N)cc1,-1.4,-0.6,3.8,-0.2,-0.3,0.0,x,x
Nc1nc(N)c(N=Nc2ccccc2)c(=O)[nH]1,-1.5,-0.3,4.6,1.9,1.4,5.7*,5.5*,3.2*
c1ccc(OCCSc2nnnn2C2CCCCC2)cc1,0.3,5.1,12.8*,1.6,5.2,4.5*,11.3*,8.3*
COc1ccc(S[C@]2(C(=O)N3CCN(c4ncccn4)CC3)CC(=O)N(c3ccc(Cl)cc3)[C@@H]2c2ccc(OC)cc2)cc1,-1.5,x,-1.2,x,0.4,-0.8,x,x
CC(=O)c1c(C)[nH]c(C(=O)Nc2ccccn2)c1C,-0.1,3.8,7.5,0.3,2.0,7.5*,9.1*,6.3*
COc1cccc(N2CCN(C(=O)c3ccc(CS(=O)c4ccccc4Cl)o3)CC2)c1 (stereo unspecified),-1.3,-4.0,-3.7,-0.8,-1.7,11.0*,14.1*,-8.6
C/C(=N\NC(=O)c1ccccn1)C12CC3CC(CC(C3)C1)C2,0.0,3.2,12.7*,0.9,3.8,5.8*,5.6*,3.3*
CCOC(=O)C(NC(=O)Nc1ccc(Cl)cn1)(Oc1ccc(F)cc1)C(F)(F)F (stereo unspecified),-0.3,-3.0,7.5,0.6,3.7,4.8*,4.0*,3.2*
COc1ccc(S(=O)(=O)NC(C)C(=O)NCc2cccnc2)cc1Cl (stereo unspecified),-1.2,0.2,-1.1,0.9,-1.2,0.0,x,x
COc1ccccc1-c1cc(C(=O)NC(C)C)no1,0.4,2.2,8.4,1.4,4.9,1.6,x,x
COc1ccc(CCNC(=O)c2ccc3c(c2)ncn3C2CCCCC2)cc1,-1.1,x,-0.6,x,-2.8,-0.8,x,x
COc1cc(NC(=O)c2ccccc2)c(C)cc1NC(=O)CSc1nnc(COc2ccccc2)n1Cc1ccco1,-0.8,x,-2.4,x,1.5,-1.8,x,x
COc1ccc(C)cc1Nc1nc(-c2ccccc2O)nc2ccccc12,0.8,1.6,-1.6,-0.2,4.7,0.4,x,x
O=C(CCS(=O)(=O)c1ccccc1)N1CCN(c2ccccc2F)CC1,-0.4,2.6,12.8*,1.6,3.5,7.0*,7.6*,3.1*
